For 69 compounds, INHIBITION results are on record in ChEMBL document CHEMBL4513216, “Probing the Open Global Health Chemical Diversity Library for Multistage-Active Starting Points for Next-Generation Antimalarials” (ACS Infect Dis, 2020).

Each structure is given as a SMILES string. Screen size: about 69,000 compounds; about 8,600 (12%) showed an effect of 50% or more. The sample holds strong results, similar compounds and a random draw of the others, so the mix is not that of the screen.

The test deals with Plasmodium berghei. The test is described as follows: Screen against P. berghei liver stage (PbLuc), transformed with Luciferase, at 10uM. In kind it is functional, HepG2. As to conditions: tested at 10 uM.
Regarding `CCc1cc(C(=O)N2CCCC(c3cc(=O)nc4n3CCC4)C2)no1` (centres undefined), the INHIBITION is given as -35.5%.

Regarding `O=S(=O)(NCc1ccc(S(=O)(=O)N2CCCC2)s1)c1cc(Cl)ccc1Cl`, the INHIBITION was determined as 3.48%.

Consider `COc1cc(NC2CCN(C3CCS(=O)(=O)CC3)CC2)ncn1`, for which the INHIBITION is on record as -15%.

For the compound `COc1cccc2c1CCN(C(=O)NCc1nnc3ccccn13)C2`, the INHIBITION is -102%.

As for `CC(C)(C)OC(=O)NC1CCC(NC(=O)c2ccc[nH]2)CC1` (centres undefined), the INHIBITION was 12.7%.

For `Cc1c(C(=O)NCCC(C)C)nnn1-c1cccc2c1CCN(C)C2`, the INHIBITION is 36.3%.

In the case of `CC(C)(C)OC(=O)N1CCN(C(=O)CCn2cccn2)CC1`, the INHIBITION is 38.05%.

With `Cc1nc(CCNC(=O)C2CCN(C(C)C)CC2)sc1Cl`, the INHIBITION is -3.72%.

On to `O=C(NCCN1CCNC1=O)c1cc(-c2ccc(O)cc2)n[nH]1`, for which the INHIBITION was 10.7%.

As for `CC(OCC1CC1)C(=O)N1CCCN(Cc2nccn2C)CC1` (centres undefined), the INHIBITION was 9.32%.

For the compound `Cc1cc(CN(C)C(=O)Nc2ccccc2C)no1`, the INHIBITION is reported as 67.1%.

For the compound `Cc1cc(C)cc(C(=O)N2CCCC3(CCCC(=O)N3C)C2)c1` (centres undefined), the INHIBITION is recorded as -15.9%.

Regarding `O=C(NCC1CCCN(C(=O)NCCc2ccccc2)C1)c1ccco1` (centres undefined), the INHIBITION stood at 59.1%.

With `COc1c(C2CCCN2Cc2csc(C(C)C)n2)c(C)nn1C` (centres undefined), the INHIBITION is 20.1%.

Turning to `Cc1ccc2c(c1C)OCC2NCc1ccc(C#N)cc1` (centres undefined), the INHIBITION was 40.9%.

In the case of `CC1CCN(c2cc(CCC3CCCN3)ncn2)CC1` (centres undefined), the INHIBITION is 34%.

Consider `Cc1cc(C(=O)NCC(C)N2CCc3ccccc32)no1` (centres undefined), for which the INHIBITION is recorded as 21.8%.

Regarding `Cn1cc(CN2CCC(c3cc(CCO)[nH]n3)C2)cn1` (centres undefined), the INHIBITION is given as 39.8%.

As for `COc1ccc(OC)c(C2CCN(Cc3nc(C)n4ccccc34)C2)c1` (centres undefined), the INHIBITION was 45.8%.

As for `O=C(N1CCCC1)N1Cc2nccn2CC(Cn2ncccc2=O)C1` (centres undefined), the INHIBITION was 32.2%.

`CC(C)(C)CCNC(=O)c1ccc(Cl)c(NS(C)(=O)=O)c1`: the INHIBITION is listed as -3.81%.

In the case of `Cc1cc2n(n1)[C@@H](C(F)(F)F)C[C@@H](C1CCN(C(=O)C3CC3)CC1)N2`, the INHIBITION came out at -4.51%.

For the compound `CCN(CC)C(=O)[C@@H]1C[C@H](N)CN1c1noc(-c2ccccc2)n1`, the INHIBITION is recorded as 9.04%.

For `Cn1nc2c(cc1=O)CN(CCOc1ccccc1C#N)CC2`, the INHIBITION came to 74.8%.

Turning to `O=C1CCC(CCC(=O)N2CCCC2c2nccs2)=NN1` (centres undefined), the INHIBITION is listed as 27.6%.

Take `CN1Cc2cnn(CC3CCCC3)c2C(COCC2CC2)C1` (centres undefined): the INHIBITION is 26.3%.

As to `CCCC(C)N(C)Cc1nnc(-c2ccco2)o1` (centres undefined), the INHIBITION is 26.9%.

In the case of `Cc1ccc(N2CCC(CCN3CCCC3=O)CC2)nn1`, the INHIBITION was determined as 27.7%.

Consider `Cc1ncsc1CCN(C)C(=O)CCc1nc2cccnc2n1C`, for which the INHIBITION is listed as -51%.

For the compound `COc1ccc(-c2cnc3c(c2)CN(C2CC2)C(=O)CCN3)cc1`, the INHIBITION is 7.09%.

As for `CN(Cc1ccco1)Cc1ccccc1CNC(=O)c1ccc[nH]1`, the INHIBITION turned out to be 30.1%.

Consider `CCOc1ccc(C(F)(F)F)cc1NC(=O)N1CCC(C(N)=O)CC1`, for which the INHIBITION was determined as -3.21%.

Consider `Cc1ccccc1N1CCN(C(=O)c2ncc(F)cc2F)C(C)C1` (centres undefined), for which the INHIBITION was found to be 33%.

`CCCn1ncc(-c2ccnc(NC3CC(C)(C)NC(C)(C)C3)n2)c1C`: the INHIBITION was found to be 80.1%.

With `CCc1ccc(NC(=O)N2C[C@@H]3C[C@H](C(=O)NC)[C@H](C2)O3)cc1`, the INHIBITION is listed as 15%.

In the case of `CNS(=O)(=O)c1ccc(CN2CCCN(c3ccccc3)CC2)cc1`, the INHIBITION is 48.2%.

`Oc1nc(N2CCCC2)nc2nccc(-c3ccccn3)c12`: the INHIBITION was -13%.

Turning to `CCc1nccn1CCCNc1nccc(-c2c(C)nn(C)c2C)n1`, the INHIBITION was 65.2%.

As for `Cc1cnn(CC2CN(CC(=O)N(C)Cc3cccs3)CCO2)c1` (centres undefined), the INHIBITION is on record as 35.3%.

With `COCC1CN(Cc2ccc(C)o2)Cc2nnn(C)c21` (centres undefined), the INHIBITION is on record as -102%.

On to `Cc1nc(C)c(C(=O)N2CCc3nc4sc(C)cc4c(=O)n3CC2)o1`, for which the INHIBITION is -12.9%.

For the compound `CC(NC(=O)c1cccs1)C(=O)NS(=O)(=O)Cc1ccc(C#N)cc1` (centres undefined), the INHIBITION turned out to be 53.3%.

Turning to `CN(Cc1cnn(C)c1)C(=O)CCS(=O)(=O)c1ccc2c(c1)OCCO2`, the INHIBITION is 38%.

As for `CC(C)(CNC(=O)C1CCCN(C(N)=O)C1)c1cccc(Cl)c1` (centres undefined), the INHIBITION is 21.5%.

Take `CC(=O)N1CCN(C(=O)CCn2c(C)nc3ccccc3c2=O)CC1`: the INHIBITION was determined as 8.665%.

For the compound `CCN1CCC(NC(=O)CN2CCCCC2Cn2cncn2)CC1` (centres undefined), the INHIBITION is given as -36.1%.

In the case of `Cc1ccc(CCNc2ncnc3sc4c(c23)CCNC4)o1`, the INHIBITION worked out at -158%.

Take `Cc1cnccc1-n1nc(C(C)C)nc1CCc1cnccn1`: the INHIBITION is -3.12%.

Consider `Cc1nn(CCNC(=O)c2cc(C3CC3)[nH]n2)c(C)c1Cl`, for which the INHIBITION is recorded as -28%.

Consider `CC(C)c1ncc(-c2cc(C3CCC3)nc(N)c2C#N)cn1`, for which the INHIBITION is 62.6%.

Turning to `CCn1cnnc1CNC(=O)NC(C)C(C)C` (centres undefined), the INHIBITION was 10%.

In the case of `c1cnc(NCc2cncc3c2CCN(Cc2ccoc2)C3)nc1`, the INHIBITION is recorded as 19.4%.

Take `CCC(=O)N1CCC2(CC1)C(c1cccnc1)CC(=O)N2CCOC` (centres undefined): the INHIBITION is 59.3%.

For `O=C(CO)N1CCC(c2cncc(-c3cccc(Cl)c3)n2)CC1`, the INHIBITION is 46.6%.

Turning to `O=C(O)[C@@H]1CN(C(=O)NCC2CCCCC2)C[C@H]1c1ccccn1`, the INHIBITION is -43.5%.

As for `Cc1ccc(CN2CCN(c3ccc(F)cn3)CC2=O)cc1C`, the INHIBITION is 11.2%.

On to `O=C(c1ccccn1)N1CCC2(CC1)COC(COCC1CC1)C2` (centres undefined), for which the INHIBITION is listed as 23.5%.

As to `CN(Cc1ccc(CCC(C)(C)O)cc1)Cc1cccnc1`, the INHIBITION came out at 57.1%.

For `Cc1nn(C)c(C)c1NC(=O)Nc1cccnc1N1CCCC1`, the INHIBITION is reported as 54.3%.

As to `CS(=O)(=O)Cc1cc(Cl)c2c(c1)OCCCO2`, the INHIBITION is listed as 50.1%.

Turning to `Cn1cc(N2C(=O)CC[C@@H]3[C@H]2CCN3Cc2cccc(C#N)c2)cn1`, the INHIBITION is -24.1%.

`N#Cc1ccc(CS(=O)(=O)NC(=O)COc2ccc3c(c2)CCC3)cc1`: the INHIBITION is recorded as -57.66%.

On to `CCCn1cc(S(=O)(=O)N(C)Cc2nonc2C)c(C)n1`, for which the INHIBITION is listed as 3.48%.

For the compound `COc1ccc(N(c2ccc(OC)cc2)c2ccc(C(=O)O)s2)cc1`, the INHIBITION turned out to be 69.3%.

Regarding `Cc1cnn(C2CN(CC(=O)N(C)Cc3ccc(C)o3)C2)c1`, the INHIBITION is given as 34%.

As to `Cc1ccc(OCC2CCCN(c3nc(CO)cs3)C2)cc1` (centres undefined), the INHIBITION is recorded as 34.4%.

Take `Cc1nc(CN(C)C(=O)C2CCC(=O)N(CCN(C)C)C2)cs1` (centres undefined): the INHIBITION is 20.8%.

For `CC(NC(=O)NCCN1CCCC1)c1nncn1C` (centres undefined), the INHIBITION is listed as 56.4%.

For `c1cnc(NCc2cncc3c2CCN(Cc2cccnc2)C3)nc1`, the INHIBITION was 12.4%.
